The source of these data is PubChem BioAssay AID485364 (National Center for Advancing Translational Sciences (NCATS), 2010).

Screen size: about 360,000 compounds; about 11,000 (3.1%) were called active. Roughly 4% stayed inconclusive and do not appear here. Calls follow the shape of the dose curve; as a rule, active = well fitted inhibition curve with a large enough effect; inconclusive = small, poorly fitted or top-dose-only effect; inactive = no such curve, though single readings can be large or run the other way. Shown is part of a subset that was picked to be rich in actives. A call without a number means that no potency is given here.
Potency is read from the fitted curve at half-maximal effect.

The target of the experiment is Schistosoma mansoni thioredoxin glutathione reductase (TGR) (UniProt Q962Y6). The experiment can be described thus: qHTS Assay for the Inhibitors of Schistosoma Mansoni Peroxiredoxins. Also: nearly all actives have a fitted effect of over 60% in size. The conditions noted are these: purified TGR, DTNB reduction, TNB absorbance 405 nm; series mostly up to 114 µM. The method, boiled down: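 First, TGR (20 nM dispensed) and NADPH were mixed with compound. Second, a 15 min room-temperature incubation followed. Third, further NADPH and then DTNB were added to start the reaction. Finally, TNB absorbance was monitored kinetically.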
Turning to `O=C(/C=C/Sc1ncn[nH]1)c1ccc(Cl)cc1`, the Potency was 0.794 µM (active). Regarding `NC(=O)CSc1c[nH]c2ccccc12`, the Potency entry is “inactive”. As for `Cc1nc2ccccc2c(=O)n1-c1ccc(Cl)cc1Cl`, the Potency result was “inactive”. For the molecule `Cc1ccc(CCNC(=O)c2ccc3c(c2)nc2n3CCC(C)C2)cc1` (stereo not given), the Potency entry is “inactive”.

As for `Cc1cccc(NC(=O)c2nnn(CC(=O)Nc3ccc(C(C)C)cc3)c2N)c1C`, the Potency entry was “inactive”. With `CCc1ccc(S(=O)(=O)n2ccnc2)cc1`, the Potency entry is “inactive”.

`N#CC1=C(N)C(C#N)(C#N)[C@H](c2ccsc2)[C@H]2COCC=C12`: the Potency was 12.6 µM (active).

With `Cc1ccc(Nc2c(-c3ccc(C)s3)nc3ccccn23)cc1`, the Potency result is “inactive”. For `CC(=O)c1ccc(NC(=O)c2nc(-c3ccc(C)cc3)n3c2CCCCC3)cc1`, the Potency entry was “inactive”. To `CC(C)(C)n1cnnc1Sc1ccc([N+](=O)[O-])cn1` belongs “inactive”; to `COc1ccc(CNC(=O)Cc2coc3ccc(C(C)C)cc23)cc1`, “inactive”; to `COc1cc(CC(=O)N/N=C/c2ccccc2)c([N+](=O)[O-])cc1OC`, “inactive”. For the molecule `Cc1cccc(-n2c(O)c(/C=N/N3CCOCC3)c(=O)[nH]c2=S)c1`, the Potency result was “inactive”. Consider `Cc1ccc(C(=O)CC2(O)C(=O)N(CCc3ccccc3)c3ccc(Br)cc32)cc1` (stereo not given), for which the Potency result was “inactive”. On to `Cc1c(Cl)cccc1NC(=O)NCCCN1CCCC1=O`, for which the Potency entry is “inactive”. With `O=C(O)c1ccc(NC(=O)c2ccc(COc3ccc(Cl)cc3)o2)cc1`, the Potency result is “inactive”. For `COCCn1nnnc1C(c1cc2ccc(OC)cc2[nH]c1=O)N1CCc2ccccc2C1` (stereo not given), the Potency was 44.7 µM (active). For the molecule `COc1ccc(Cn2c(C(=O)O)c(CNCc3cccc(OC)c3)c3ccc(C)cc32)cc1`, the Potency result was “inactive”.

As for `CC1=C/C(=N\OS(=O)(=O)c2ccccc2)C=CC1=O`, the Potency was 2.24 µM (active).

As for `Cc1cc(C(=O)Nc2cccc(C(F)(F)F)c2)c2c(C)nn(-c3cccc(F)c3)c2n1`, the Potency result is “inactive”. With `Cc1cccc(C2CC(=O)Oc3c2c(=O)n(C)c2ccccc32)c1` (stereo not given), the Potency entry was “inactive”. For the molecule `Cc1cccc(Cc2c(C)nc3nc(SCc4ccccc4Cl)nn3c2C)c1`, the Potency entry was “inactive”. `Clc1ccccc1CSc1nnc(-c2ccco2)c(-c2ccco2)n1`: the Potency is 7.94 µM (active).

Regarding `O=C(CSc1oc(-c2ccco2)nc1S(=O)(=O)c1ccccc1)c1ccc(Cl)cc1`, the Potency result was “inactive”. Take `Oc1ccc(CNc2ccccc2O)cc1`: the Potency is 20 µM (active). Turning to `O=C(NCc1ccccc1Cl)c1cccn1-c1nnc(N2CCCCC2)s1`, the Potency result is “inactive”. As for `Brc1ccc(C2=CC(c3ccco3)n3ncnc3N2)cc1` (stereo not given), the Potency was 17.8 µM (active).

Take `CC(C)(C)c1cc(CN2CCN(CCC#N)CC2)cc(C(C)(C)C)c1O`: the Potency was 2.24 µM (active).

For the molecule `CC1CCC2(CC1)N=C(c1ccccc1)C(=O)N2CC(=O)Nc1ccc(F)c(Cl)c1` (stereo not given), the Potency result is “inactive”.

Consider `COc1ccc(/C=C/C(=O)OCC(=O)Nc2cccc(Oc3ccccc3)c2)c(OC)c1`, for which the Potency entry is “inactive”.

As for `CC(C)(C)OC(=O)N1CCC(c2c(C(=O)NCc3ccccn3)cnn2-c2ccc(F)cc2)CC1`, the Potency result is “inactive”. `CCC(C)Nc1oc(-c2ccc(COc3ccc(Cl)cc3)o2)nc1C#N` (stereo not given): the Potency result is “inactive”. Next, `CC1CCN(C(=O)Cn2c(=O)n(-c3ccc(Cl)cc3)c(=O)c3c4c(sc32)CCC4)CC1`: “inactive”; `CC1=Nc2cc(C(=O)N3CCC(C)CC3)ccc2Sc2ccc(Cl)cc21`: “inactive”.

For the molecule `Cc1c(C(=O)NCc2ccccc2Br)oc2ccc3c(c12)C(=O)CC(C)(C)O3`, the Potency result was “inactive”. On to `COC(=O)CC1Oc2ccccc2-n2cc(-c3ccccc3)nc21` (stereo not given), for which the Potency entry was “inactive”. `COc1cc(C(=O)Nc2ccc(OCc3cc(=O)n4cc(C)sc4n3)cc2)cc(OC)c1OC`: the Potency entry was “inactive”.

As for `CN(C)Cc1c(C#N)c2ccccc2n1C`, the Potency entry was “inactive”. As to `Cc1cnc(CN(C)C(=O)CC2C(=O)NCCN2Cc2cccc(F)c2F)[nH]1` (stereo not given), the Potency result was “inactive”. Consider `COc1ccccc1CCNC(=O)c1cccn1-c1nnc(N2CCCCC2)s1`, for which the Potency result was “inactive”. To `CSc1nc(-c2ccco2)nn1C(=O)c1ccccc1Cl` belongs 7.08 µM (active).

`Cc1ccc(C(=O)Nc2ccccc2F)cc1S(=O)(=O)N1CCOCC1`: the Potency entry is “inactive”. Take `Cc1c(NC(=S)Nc2ccccc2)c(=O)n(-c2ccccc2)n1C`: the Potency entry was “inactive”. In the case of `O=C(NC(=S)NC1CCCCC1)c1ccc(Cl)cc1`, the Potency entry is “inactive”. `COc1ccc(C2C(C(C)=O)=C(O)C(=O)N2c2nccs2)cc1` (stereo not given): the Potency result was “inactive”.

Regarding `COC(=O)C1=CN(Cc2ccc(OC)cc2)C=C(C(=O)OC)C1c1ccc(O)c(OC)c1`, the Potency entry was “inactive”. Next, `Cc1cc(NC(=O)C2CCC(CNS(=O)(=O)c3ccc(Br)s3)CC2)ccc1Br` (stereo not given): “inactive”. Next, `Cc1cc(C)c(S(=O)(=O)n2cc(C(C)C(N)C(=O)O)c3ccccc32)c(C)c1` (stereo not given): 10 µM (active); `CSc1nc(-c2ccc(F)cc2)nc2c1Cc1c(CO)cnc(C)c1O2`: “inactive”; `O=C(C1CCN(Cc2ccc(Cl)cc2)CC1)N1CCN(Cc2ccc3c(c2)OCO3)CC1`: “inactive”. In the case of `Cc1cccc(C(=O)Nc2nnc(Cc3c[nH]c4ccccc34)s2)c1`, the Potency entry was “inactive”. Regarding `COc1ccc(C(C)=O)cc1CSc1nc2nc(C)cc(C)n2n1`, the Potency was 39.8 µM (active). On to `CCc1cccc(-n2nnc(-c3nsc(NC(=O)c4ccc(C)cc4)n3)c2C)c1`, for which the Potency result is “inactive”.

With `COC(=O)c1cc(S(=O)(=O)N2CCN(c3cc(Cl)ccc3C)CC2)c[nH]1`, the Potency result is “inactive”. For `CCCSc1ncc(Cl)c(C(=O)Nc2c(C(=O)Nc3ccccc3)oc3ccccc23)n1`, the Potency entry was “inactive”. `O=C(Nc1cc(Cl)cc(Cl)c1)c1ccc2c(c1)N(Cc1cccc(Cl)c1)C(=O)c1ccccc1S2=O` (stereo not given): the Potency result was “inactive”. Consider `CN(C)/C=C1\C=C(c2ccccc2)OC1=O`, for which the Potency is 22.4 µM (active). In the case of `COc1ccc(N=C2SC(C(=O)Nc3ccc(F)cc3)CC(=O)N2C)cc1` (stereo not given), the Potency entry is “inactive”.

As to `O=C(Nc1ccccc1N1CCCC1)c1ccc2ccccc2c1`, the Potency result is “inactive”. Consider `Cn1nc(-c2ccccc2)c(-c2ccccc2)c(C(=O)Nc2ccc(S(N)(=O)=O)cc2)c1=O`, for which the Potency entry was “inactive”.

Regarding `Cc1nn(C)c2c1c(C(F)(F)F)cc(=O)n2C(C)C(=O)NCc1ccc(Cl)cc1` (stereo not given), the Potency entry was “inactive”. `COc1cc2ccccc2cc1C(=O)Nc1cccc(-c2nc3ccccc3o2)c1`: the Potency entry was “inactive”. With `O=C(CCS(=O)(=O)c1ccccc1Cl)Nc1ccc(S(=O)(=O)Nc2ncccn2)cc1`, the Potency was 14.1 µM (active).

Turning to `COc1ccc(S(=O)(=O)NCCCCOc2ccc(Cl)cc2)cc1`, the Potency entry was “inactive”.

As to `O=C(Nc1cc(-c2nc3ccccc3o2)ccc1Cl)c1cc([N+](=O)[O-])ccc1N1CCOCC1`, the Potency result is “inactive”. `CCc1cccc(C)c1Nc1c(-c2ccc(N(C)C)cc2)nc2ncccn12`: the Potency result is “inactive”.

Take `CC1=C(C/C=C(\C)CCCC(C)CCCC(C)CCCC(C)C)C(=O)c2ccccc2C1=O` (stereo not given): the Potency was 28.2 µM (active). Next, `Cc1cc(NC(=O)CC(C)C)cc(-c2nc3ncccc3o2)c1O`: “inactive”. On to `Cc1nc(-c2ccccc2)sc1C(=O)/C=C/N(C)C`, for which the Potency result was “inactive”. With `O=c1cc(CO)oc(C(Nc2cccc(C(F)(F)F)c2)c2ccccn2)c1O` (stereo not given), the Potency was 11.2 µM (active). For `CCOC(=O)c1c(S(=O)(=O)N2CCC(C(=O)NCc3ccccc3OC)CC2)c(C)n(C)c1C`, the Potency result is “inactive”. Regarding `Cc1cccc(NC(=O)/C(=C\c2ccco2)NC(=O)c2ccccc2)c1`, the Potency was 20 µM (active). With `COc1cc(Cl)ccc1Nc1ncc(C(=O)N2CCN(c3ccccc3OC)CC2)c2ccccc12`, the Potency entry is “inactive”. For the molecule `COc1cccc(CNc2nccn(-c3ccc(OC)c(OC)c3)c2=O)c1`, the Potency result was “inactive”. For the molecule `Cc1ccc(NC(=O)CN2c3ccccc3S(=O)(=O)c3ccccc32)cc1F`, the Potency entry is “inactive”. To `CCOc1[nH]n(-c2ccc(Cl)cc2)c(=O)c1C=Nc1ccc(O)cc1` belongs “inactive”; to `COc1ccc(CNC(=O)c2cc3c(s2)-c2ccccc2OC3)cc1`, “inactive”. Turning to `CCCCOc1ccc(C(C)(O)CCN2CCOCC2)cc1` (stereo not given), the Potency entry was “inactive”.

For the molecule `CCc1ccc(N(CC)C(=O)CCn2cnc3onc(-c4ccc(F)cc4)c3c2=O)cc1`, the Potency result was “inactive”. On to `COc1ccc(CN2C(=O)C(C)S/C2=N/N=C/c2ccco2)cc1` (stereo not given), for which the Potency entry was “inactive”.

Consider `CCN1CCCC1CNC(=O)c1cc2c(=O)n(C)c3ccccc3c2n1C` (stereo not given), for which the Potency was 50.1 µM (active).

Turning to `COc1ccc(-c2cc(C(=O)NCc3cc(OC)c(OC)c(OC)c3)[nH]n2)cc1`, the Potency result was “inactive”.

`COc1ccc(Nc2ncc3c(n2)CCN(C(=O)OC(C)(C)C)C3)cc1`: the Potency entry was “inactive”.

`CCOC(=O)C1CCCN(C(=O)c2ccc(-n3ccc4ccccc43)s2)C1` (stereo not given): the Potency entry was “inactive”. Consider `COc1ccc(NC(=O)Cn2c(=O)n(CCC(C)C)c(=O)c3cccnc32)cc1Cl`, for which the Potency entry was “inactive”. Take `CC1=C(C(=O)Nc2ccccc2)C(c2ccc(C)cc2)n2nc(SCc3ccccc3C)nc2N1` (stereo not given): the Potency result is “inactive”.

With `COc1ccc(N2CCN(c3nc(-c4ccccc4F)nc4ccccc34)CC2)cc1`, the Potency result is “inactive”. Turning to `CCOc1ccccc1NC(=O)CN1CCN(S(=O)(=O)c2ccc(Br)cc2)CC1`, the Potency entry was “inactive”.

Consider `Cc1ccc(C(=O)N2CCc3cc(CNC(=O)c4ccc(Br)cc4)ccc32)cc1`, for which the Potency entry was “inactive”.

With `O=C1CSC(=S)N1c1ccc(O)cc1`, the Potency entry is “inactive”. To `Cc1nc2nc(SCC(=O)NCc3ccco3)nn2c(C)c1Cc1ccccc1` belongs 20 µM (active); to `Cc1ccc(C(=O)N2c3ncnn3C3(CCCCC3)[C@@H]3CCCC[C@@H]32)cc1`, “inactive”. For `O=C(c1ccc2c(c1)N(Cc1ccccc1)C(=O)c1ccccc1S2(=O)=O)N1CCC(Cc2ccccc2)CC1`, the Potency result is “inactive”. In the case of `CCN1CC=C2C(C#N)=C(N)C(C#N)(C#N)[C@H](c3ccoc3)[C@H]2C1`, the Potency entry was “inactive”. Consider `COc1cc(C)cc(CN2CCC(Cc3ccccc3)CC2)c1O`, for which the Potency entry was “inactive”. Take `Cc1c(NS(=O)(=O)c2ccc(Cl)cc2)c(=O)n(-c2ccccc2)n1C`: the Potency entry was “inactive”. On to `O=C(COC(=O)CCc1c[nH]c(=O)[nH]1)Nc1ccccc1Cl`, for which the Potency was 44.7 µM (active). For the molecule `N#Cc1nc(/C=C/c2ccc(F)cc2)oc1NC1CCCCC1`, the Potency entry is “inactive”. In the case of `O=C(CN1C(=O)COc2ccc(Cl)cc21)Nc1ccc(N2CCOCC2)cc1`, the Potency entry is “inactive”.

Consider `O=C(Cc1ccc(Cl)cc1)NC(=S)Nc1ccccc1O`, for which the Potency result was “inactive”. Next, `Cc1ccc(Cl)cc1N1CCN(S(=O)(=O)c2cc3[nH]c(=O)c(=O)[nH]c3cc2C)CC1`: “inactive”; `CC(Nc1ccc(-c2nc(-c3ccco3)no2)cc1[N+](=O)[O-])c1ccccc1` (stereo not given): 31.6 µM (active); `CN(Cc1ccccn1)Cc1nc(-c2ccc(Cl)cc2)no1`: 28.2 µM (active).

In the case of `COc1ccc(C)cc1Nc1nc2ccccc2c2nnc(C)n12`, the Potency result was “inactive”.

For the molecule `CC(C)CN1CCN(Cc2ccccc2C(F)(F)F)CC1CCO` (stereo not given), the Potency result is “inactive”.
